In the library only some 9.4% were active in any assay of this set; here they are far more common.
IMPase Li cell – cell-permeable IMPase inhibitors with lithium potentiation; CHO-M1 cells, IP1 TR-FRET (IP-One), carbachol + lithium; Potency, µM (top dose mostly 59.4 µM), hits mostly inhibitors; 0.35% of 210,000 active;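 also: IP1 builds up when IMPase is blocked and the TR-FRET signal falls; nearly all actives have a fitted effect of over 50% in size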
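CHO-M1, 2000 cells/well, 16–30 h culture; cpd + low Li+, 30 min 37C; lysis with d2-IP1/Eu-anti-IP1 Ab, 10 min RT; TR-FRET 665/620 ratio and 620 channel; AC50 via Hill.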
HTT cytoprotect – protects HTT-Q103 PC12 cells, measured by ATP; Potency, µM (doses to about 56.4 µM), hits mostly activators; 0.14% of 230,000 active; PC12 HTT-Q103 induced, cytoprotection, ATP luminescence, 40 h; also: nearly all actives have a fitted effect of over 45% in size
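Compounds added alongside 100 nM tebufenozide, which induces toxic Q103 huntingtin exon 1-GFP in stable PC12 cells; surviving cells quantified by luminescent ATP measurement. Medium: phenol red-free DMEM, 5% equine and 5% calf serum.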
HPGD inh – blocks human HPGD enzyme activity. P15428. purified HPGD, NADH fluorescence kinetic, PGE2 substrate. Potency, µM, most hits filed as inhibitors. 4.3% of 150,000 active; active = well fitted inhibition curve with a large enough effect, not every such curve was filed as active; inconclusive = small, poorly fitted or top-dose-only effect, or another doubt; inactive = no such curve, though single readings can be large or run the other way
Target sequence (P15428 whole entry, looked up): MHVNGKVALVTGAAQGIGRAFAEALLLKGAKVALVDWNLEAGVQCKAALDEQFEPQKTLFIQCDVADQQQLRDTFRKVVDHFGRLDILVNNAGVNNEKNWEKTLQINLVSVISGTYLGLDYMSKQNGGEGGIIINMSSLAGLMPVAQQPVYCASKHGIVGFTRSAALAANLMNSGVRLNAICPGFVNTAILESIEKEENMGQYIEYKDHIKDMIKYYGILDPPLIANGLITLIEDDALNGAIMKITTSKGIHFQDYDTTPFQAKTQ
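20 nM HPGD preincubated 15 min at room temperature with compound in 50 mM Tris-HCl pH 8, 0.01% Tween 20. Started with 1 mM NAD+ and 30 uM prostaglandin E2; NADH fluorescence (360/450 nm) read 5 times over 30-s intervals, last minus first.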
ALDH1A1 block – blocks purified human ALDH1A1 activity. P00352. AID 1030. 7.3% of 220,000 active. Purified ALDH1A1, NADH fluorescence, propionaldehyde substrate. Potency, µM (series often up to 75.3 µM), usual class: inhibitors; active = well fitted inhibition curve with a large enough effect, not every such curve was filed as active; inconclusive = small, poorly fitted or top-dose-only effect, or another doubt; inactive = no such curve, though single readings can be large or run the other way
IMPase inh – cell-permeable inhibitors of inositol monophosphatase (IMPase) | 120,000 tested, under 10 active | CHO-M1 cells, IP1 accumulation, HTRF TR-FRET ratio | inhibition (IP1 accumulation), % at 46.1 µM | P97697; active = well fitted curve in the direction sought with a large enough effect in the signal ratio, not every such curve was filed as active; inconclusive = small, poorly fitted or top-dose-only effect, or a change in a side signal; inactive = no such curve, though single readings can be large or run the other way; the % refers to the signal ratio;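 also: cells stimulated with carbachol in lithium chloride buffer; higher means more IMPase inhibition seen as more IP1 and lower FRET ratio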
Target sequence (P97697 whole entry, looked up): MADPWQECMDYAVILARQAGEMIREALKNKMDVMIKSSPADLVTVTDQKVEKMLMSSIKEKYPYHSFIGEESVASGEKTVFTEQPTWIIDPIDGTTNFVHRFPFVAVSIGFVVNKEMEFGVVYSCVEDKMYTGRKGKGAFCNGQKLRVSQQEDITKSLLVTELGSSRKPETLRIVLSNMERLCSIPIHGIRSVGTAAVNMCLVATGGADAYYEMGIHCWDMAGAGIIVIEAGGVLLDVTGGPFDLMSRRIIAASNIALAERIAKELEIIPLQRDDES
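The IP-One HTRF competitive assay in carbachol-stimulated CHO-M1 cells quantifies cellular IP1. Compounds spanned up to 46 uM final, and activity is expressed as AC50 from concentration-response fits of the ratio and donor data.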
HttQ103 aggreg – inhibitors of mutant huntingtin aggregate formation in PC12 cells; AID 1688; Potency, µM (doses to about 46.1 µM), hits mostly inhibitors; 1.1% of 220,000 active; PC12 HttQ103-GFP aggregates, Acumen cytometry, 40 h; also: nearly all actives have a fitted effect of over 60% in size
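Aggregates are detected as GFP objects 1–25 µm with signal 6 STDEV over background in lysates of induced PC12 cells. These carry Huntingtin exon 1 with 103 glutamines fused to GFP under an ecdysone promoter; compounds titrated.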
Each line names hits and unclear results; the compound was inactive in the other large screens; ! = a repeat was not active. Unless noted, calls follow the shape of the dose curve; as a rule, active = well fitted curve in the direction sought with a large enough effect; inconclusive = small, poorly fitted or top-dose-only effect, or another doubt; inactive = no such curve, though single readings can be large; an effect the other way counts as inactive or inconclusive.

O=C(/C=C/NNC(=O)c1ccc(Br)cc1)c1ccccc1	ALDH1A1 block 10µM
Cc1cc2c(C)ccc(C)c2nc1SCC(=O)c1cccs1	IMPase inh inconclusive
N#CC1=C2SCN(Cc3ccccc3)CN2C(=O)CC1c1ccccc1F (stereo not drawn)	HPGD inh 28µM, ALDH1A1 block 10µM
O=C(CSC1CC(=O)N(c2ccc(C(=O)O)cc2)C1=O)Nc1ccc2ccccc2c1 (stereo not drawn)	none (no result: HPGD inh, IMPase inh)
O=C(c1ccco1)N1CCN(Cc2nnnn2CC2CCCO2)CC1 (stereo not drawn)	ALDH1A1 block 20µM (no result: HPGD inh, IMPase inh)
COC(=O)c1sccc1NC(=O)c1cccnc1	HPGD inh 28µM
Cc1cc(C)c(COCc2cc(/C=N/O)c(C)cc2C)cc1/C=N/O	HPGD inh 14µM
CN(Cc1cnccn1)Cc1c(C(=O)N2CCc3ccccc3C2)nc2ccc(Cl)cn12	ALDH1A1 block 17.8µM (no result: HPGD inh, IMPase inh)
CCN(CC(=O)NCc1cccs1)c1ccc(S(=O)(=O)N2CCOCC2)cn1	ALDH1A1 block inconclusive
CC(C)CCCC(C)C1CCC2C3CC(=O)[C@H]4CC(O)CC[C@]4(C)C3CC[C@@]12C (stereo partly drawn)	none (no result: HTT cytoprotect, IMPase inh, HttQ103 aggreg)
Fc1ccc(-c2nnc(CN3CCN(c4ccccn4)CC3)o2)cc1	none (no result: IMPase Li cell, HTT cytoprotect, HPGD inh, ALDH1A1 block, HttQ103 aggreg)
CCCCOc1ncnc2c1[nH]c1ccc(OCC)cc12	none
Cc1ccc2[nH]c3c(c2c1)CN(C(=O)CN1CCN(c2cccc(C)c2C)CC1)CC3	HPGD inh inconclusive, ALDH1A1 block 4.5µM
O=C1COc2ccc(C(=O)CSc3nnc(Cc4cccs4)n3-c3ccccc3)cc2N1	ALDH1A1 block 3.16µM
CCN(CC)S(=O)(=O)c1ccc(N2CCOCC2)c(NC(=O)c2ccc(NC(C)=O)cc2)c1	none (no result: IMPase Li cell, HPGD inh, ALDH1A1 block, IMPase inh)
CC1=C(CO)C(=O)OC([C@@H](C)C2CC[C@H]3C4C[C@H]5O[C@]56[C@@H](O)C=CC(=O)[C@]6(C)C4CC[C@]23C)C1 (stereo partly drawn)	HTT cytoprotect 3.5µM, HttQ103 aggreg inconclusive (no result: IMPase Li cell, HPGD inh, ALDH1A1 block, IMPase inh)
O=[N+]([O-])c1c(NCCCO)cc(Sc2ccc(Cl)cc2)c2nonc12	ALDH1A1 block 4.5µM, HttQ103 aggreg inconclusive
COc1ccc(NC(=S)Nc2ccc(OC(F)F)cc2)cn1	none (no result: HPGD inh, IMPase inh)
CC1(C)CC(=O)C2=C(C1)N(c1ccc(F)cc1)C(=O)C2(NC(=O)c1ccccc1F)C(F)(F)F (stereo not drawn)	none (no result: HTT cytoprotect, IMPase inh)
CC(C)NC[C@@H](O)c1ccc(O)c2ncccc12	none (no result: IMPase inh, HttQ103 aggreg)
COC(=O)c1ccc(C(NC(=O)OCc2ccccc2)/C(=C/[C@@H](C)C(=O)NCCF)c2cccnc2)cc1 (stereo partly drawn)	none (no result: IMPase inh, HttQ103 aggreg)
CC(C)CCn1c(=O)c2ccccc2n2c(CCl)nnc12	ALDH1A1 block 25µM (no result: HPGD inh, IMPase inh)
CCCCOc1cccc(C(=O)N(Cc2ccc(Cl)cc2)C2CCS(=O)(=O)C2)c1 (stereo not drawn)	none (no result: IMPase Li cell, HTT cytoprotect, HPGD inh, ALDH1A1 block, HttQ103 aggreg)
COCCn1c(=O)c(-c2ccc(F)cc2)nc2cnc(Oc3ccccc3)nc21	ALDH1A1 block inconclusive (no result: HPGD inh, IMPase inh, HttQ103 aggreg)
Cn1c(=O)c2c(nc(NCc3ccco3)n2CCc2ccccc2)n(C)c1=O	HttQ103 aggreg 12.6µM
C#CCCCO/N=C1/C[C@@H](O)[C@@H](O)[C@@H]2[C@@H]3C(=O)N(C(C)(C)C)C(=O)[C@H]3CC[C@@H]12	ALDH1A1 block inconclusive (no result: IMPase Li cell, HPGD inh, IMPase inh, HttQ103 aggreg)
COc1ccc(/C=C/c2c([N+](=O)[O-])c(=O)n(C)c(=O)n2C)cc1	HTT cytoprotect inconclusive, ALDH1A1 block inconclusive (no result: HPGD inh, IMPase inh)
Cc1ccc(NCCC(=O)c2cccs2)cc1	ALDH1A1 block 0.89µM (no result: HTT cytoprotect, HPGD inh, IMPase inh)
O=C(C(=O)N1CCCC1CO)N1CCCC1CO (stereo not drawn)	none (no result: HPGD inh, IMPase inh)
CC1CN(S(=O)(=O)c2ccc(Cl)c(C(F)(F)F)c2)CC(C)O1 (stereo not drawn)	IMPase Li cell 10µM
CCCn1c(-c2ccc(F)cc2)nc2c(NC3CCN(Cc4ccccc4)CC3)nc(C)nc21	HPGD inh inconclusive, ALDH1A1 block inconclusive (no result: IMPase inh, HttQ103 aggreg)
c1ccc(-c2nn3c(Cn4cnc5ccccc54)nnc3s2)cc1	HPGD inh 4.5µM, ALDH1A1 block 2.2µM
NNc1ccc2c(C(F)(F)F)cc(C(F)(F)F)nc2n1	ALDH1A1 block inconclusive (no result: HTT cytoprotect, HPGD inh, IMPase inh)
Cc1ccc(S(=O)(=O)Oc2ccc(/C=N/N=C3/NC(=O)C(CC(=O)O)S3)cc2)cc1 (stereo not drawn)	none (no result: HPGD inh, IMPase inh)

Screening results deposited in PubChem BioAssay by National Center for Advancing Translational Sciences (NCATS).
